PubChem BioAssay (NCATS)
Results filed as inconclusive are left out. The source made the active and inactive calls. Calls follow the shape of the dose curve; as a rule, active = well fitted inhibition curve with a large enough effect; inconclusive = small, poorly fitted or top-dose-only effect; inactive = flat fitted curve, though single readings scatter.

Experiments:
Test in all cases: qHTS profiling for inhibitors of Plasmodium falciparum proliferation (AID 504749); also: nearly all actives have a fitted effect of over 60% in size
Settings in all cases: P. falciparum in erythrocytes, SYBR Green DNA, 72 h; series mostly up to 28.7 µM
CP335 = system: CP335
Outline: (§1)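 Three-day growth assay of blood-stage parasites in erythrocytes (0.3% parasitemia, 2.5% hematocrit) at 37 C, 5% CO2, quantified by SYBR Green DNA staining after overnight detergent lysis.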

DFO2036 = system: DFO2036
Outline: as §1

DIV14 = system: DIV14
Outline: as §1

DIV17 = system: DIV17
Outline: as §1

Dd2 = system: Dd2
Outline: as §1

ECU = system: ECU
Outline: as §1

FAB9 = system: FAB9
Outline: as §1

GB4 = system: GB4
Outline: as §1

HB3 = system: HB3
Outline: as §1

ICS = system: ICS
Outline: as §1

JCK = system: JCK
Outline: as §1

N140 = system: N140
Outline: as §1

P93_24 = system: P93_24
Outline: as §1

P94_40 = system: P94_40
Outline: as §1

PAD = system: PAD
Outline: as §1

PC15 = system: PC15
Outline: as §1

PC26 = system: PC26
Outline: as §1

PC49 = system: PC49
Outline: as §1

SC27B = system: SC27B
Outline: as §1

DIV30 = system: DIV30
Outline: as §1

Measured: Potency

N#CN
inactive: CP335 | DFO2036 | DIV14 | DIV17 | Dd2 | ECU | FAB9 | GB4 | HB3 | ICS | JCK | N140 | P93_24 | P94_40 | PAD | PC15 | PC26 | PC49 | SC27B

COCC(C)N(C(=O)CCl)c1c(C)csc1C (centres undefined)
inactive: CP335 | DFO2036 | DIV14 | DIV17 | Dd2 | ECU | FAB9 | GB4 | HB3 | JCK | N140 | P93_24 | P94_40 | PAD | PC15 | PC26 | PC49 | SC27B

CCCCCCCCOC(=O)c1ccccc1C(=O)OCCCCCCCC
inactive: CP335 | DFO2036 | DIV14 | DIV17 | DIV30 | Dd2 | ECU | FAB9 | GB4 | HB3 | JCK | N140 | P94_40 | PAD | PC15 | PC26 | PC49 | SC27B

CC(=O)O[C@H]1CC[C@H]2[C@@H]3CCC4=CC(=O)CCC4=C3C=C[C@]12C
inactive: CP335 | DFO2036 | DIV14 | DIV17 | DIV30 | Dd2 | ECU | FAB9 | HB3 | ICS | JCK | N140 | P93_24 | PAD | PC15 | PC26 | PC49 | SC27B

CN1c2ccccc2C(NCCCCCCC(=O)O)c2ccc(Cl)cc2S1(=O)=O (centres undefined)
inactive: CP335 | DFO2036 | DIV14 | DIV17 | DIV30 | Dd2 | ECU | FAB9 | GB4 | HB3 | ICS | JCK | N140 | P93_24 | P94_40 | PAD | PC15 | PC26 | PC49 | SC27B

CC(C)(O)C1C2OC(=O)C1C1(O)CC3OC34C(=O)OC2C14C (centres undefined)
inactive: CP335 | DFO2036 | DIV14 | DIV17 | DIV30 | Dd2 | ECU | FAB9 | GB4 | HB3 | ICS | JCK | N140 | P93_24 | P94_40 | PAD | PC15 | PC26 | PC49 | SC27B

O=c1[nH]c(=O)n(Cl)c(=O)n1Cl
inactive: CP335 | DFO2036 | DIV14 | DIV17 | DIV30 | Dd2 | ECU | FAB9 | GB4 | HB3 | ICS | JCK | N140 | P93_24 | P94_40 | PAD | PC15 | PC26 | PC49 | SC27B

CCCCCl
inactive: CP335 | DFO2036 | DIV14 | DIV17 | DIV30 | Dd2 | ECU | FAB9 | GB4 | HB3 | ICS | N140 | P93_24 | P94_40 | PAD | PC15 | PC49 | SC27B

O=c1[nH]cc(N(CCCl)CCCl)c(=O)[nH]1
inactive: CP335 | DFO2036 | DIV14 | DIV17 | DIV30 | Dd2 | ECU | FAB9 | GB4 | HB3 | JCK | N140 | P93_24 | P94_40 | PAD | PC15 | PC26 | PC49 | SC27B

O=S(=O)(O)c1cc(O)ccc1O
inactive: CP335 | DFO2036 | DIV14 | DIV17 | DIV30 | Dd2 | ECU | FAB9 | HB3 | ICS | JCK | N140 | P93_24 | P94_40 | PAD | PC15 | PC26 | PC49 | SC27B

C[C@H]1CC[C@@H]2[C@@H](C)[C@H]3[C@H](C[C@H]4[C@@H]5CC=C6CC(O[C@@H]7O[C@H](CO)[C@H](O)[C@H](O[C@@H]8O[C@H](CO)[C@@H](O)[C@H](O)[C@H]8O)[C@H]7O[C@H]7O[C@@H](C)[C@H](O)[C@@H](O)[C@H]7O)CC[C@]6(C)[C@H]5CC[C@]34C)N2C1 (some centres undefined)
inactive: CP335 | DFO2036 | DIV14 | DIV17 | DIV30 | Dd2 | ECU | FAB9 | GB4 | HB3 | ICS | JCK | N140 | P93_24 | P94_40 | PAD | PC15 | PC26 | PC49 | SC27B
